Test results published in the supplement of paper PMC11732987, “Enantioselective OTUD7B fragment discovery through chemoproteomics screening and high-throughput optimisation” (Communications Chemistry, 2025).

What was measured:
Assay in all cases: log2 ratio of Biotin-Ahx-Ub-VS probe labelling (fragment/DMSO); higher = less target engagement (more negative = stronger competition), active = hit call of the paper (q ≤ 0.05, log2 ratio ≤ -1)
Details in all cases: compound concentration: 200 uM; treatment time: 3 h
[1] = molecular target: T1, OTUD6B (UniProt Q8N6M0)
T1 sequence (whole entry): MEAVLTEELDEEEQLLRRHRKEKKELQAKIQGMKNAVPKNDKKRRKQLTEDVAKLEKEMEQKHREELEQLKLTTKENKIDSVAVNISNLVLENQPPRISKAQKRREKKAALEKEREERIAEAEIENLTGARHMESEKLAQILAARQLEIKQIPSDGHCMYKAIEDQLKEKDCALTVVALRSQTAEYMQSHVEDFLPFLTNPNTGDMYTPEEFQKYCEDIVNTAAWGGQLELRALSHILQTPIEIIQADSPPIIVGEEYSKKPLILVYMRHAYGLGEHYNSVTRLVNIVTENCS
How it was run: (§1)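 Fragment (200 µM) or vehicle was incubated for 3 h with triplicate HEK293T lysate samples of 495 µg, which were then treated with Biotin-Ahx-Ub-VS at 0.5 µM final for 1 h. Labelled DUBs were enriched on NeutrAvidin, digested with LysC and trypsin, and analysed by diaPASEF LC-MS/MS. Values are average log2 fragment/vehicle ratios from an unpaired t-test on global-median-normalised Spectronaut label-free quantities, using proteins with ≥2 unique peptides.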

[2] = molecular target: T2, OTUD7B (UniProt Q6GQQ9)
T2 sequence (whole entry): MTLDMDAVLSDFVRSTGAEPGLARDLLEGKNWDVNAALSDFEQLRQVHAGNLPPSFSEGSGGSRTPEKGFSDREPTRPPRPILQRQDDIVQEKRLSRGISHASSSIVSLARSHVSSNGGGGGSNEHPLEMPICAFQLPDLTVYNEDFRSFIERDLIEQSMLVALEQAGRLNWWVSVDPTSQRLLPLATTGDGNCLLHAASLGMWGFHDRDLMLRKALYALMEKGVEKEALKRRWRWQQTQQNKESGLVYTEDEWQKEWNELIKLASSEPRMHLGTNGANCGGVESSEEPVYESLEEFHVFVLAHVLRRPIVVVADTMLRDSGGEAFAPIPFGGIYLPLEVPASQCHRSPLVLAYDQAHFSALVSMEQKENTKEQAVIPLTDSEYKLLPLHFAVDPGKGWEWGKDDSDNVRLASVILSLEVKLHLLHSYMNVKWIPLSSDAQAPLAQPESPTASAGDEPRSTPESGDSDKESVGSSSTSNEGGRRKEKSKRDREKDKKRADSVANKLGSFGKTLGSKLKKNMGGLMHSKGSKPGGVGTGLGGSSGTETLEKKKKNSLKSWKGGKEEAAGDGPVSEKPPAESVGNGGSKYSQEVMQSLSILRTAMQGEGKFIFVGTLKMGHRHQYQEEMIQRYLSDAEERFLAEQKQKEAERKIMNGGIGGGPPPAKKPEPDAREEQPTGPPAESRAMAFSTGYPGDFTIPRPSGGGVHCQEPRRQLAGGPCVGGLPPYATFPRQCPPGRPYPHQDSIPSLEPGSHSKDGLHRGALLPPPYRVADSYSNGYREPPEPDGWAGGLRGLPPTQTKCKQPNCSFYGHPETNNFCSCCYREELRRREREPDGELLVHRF
How it was run: as §1

[3] = molecular target: PRPF8 (UniProt Q6P2Q9)
How it was run: as §1

[4] = molecular target: T3, PSMD7 (UniProt P51665)
T3 sequence (whole entry): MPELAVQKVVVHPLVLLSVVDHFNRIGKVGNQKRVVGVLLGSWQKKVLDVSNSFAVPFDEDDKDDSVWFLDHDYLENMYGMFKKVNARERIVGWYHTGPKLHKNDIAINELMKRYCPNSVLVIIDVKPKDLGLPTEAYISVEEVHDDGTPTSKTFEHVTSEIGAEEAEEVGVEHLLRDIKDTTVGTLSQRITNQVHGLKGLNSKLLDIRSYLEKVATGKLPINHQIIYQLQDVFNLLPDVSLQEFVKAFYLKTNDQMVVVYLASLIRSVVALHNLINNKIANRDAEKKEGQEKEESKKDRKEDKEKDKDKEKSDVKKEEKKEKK
How it was run: as §1

[5] = molecular target: UCHL1 (UniProt P09936)
How it was run: as §1

[6] = molecular target: T4, UCHL3 (UniProt P15374)
T4 sequence (whole entry): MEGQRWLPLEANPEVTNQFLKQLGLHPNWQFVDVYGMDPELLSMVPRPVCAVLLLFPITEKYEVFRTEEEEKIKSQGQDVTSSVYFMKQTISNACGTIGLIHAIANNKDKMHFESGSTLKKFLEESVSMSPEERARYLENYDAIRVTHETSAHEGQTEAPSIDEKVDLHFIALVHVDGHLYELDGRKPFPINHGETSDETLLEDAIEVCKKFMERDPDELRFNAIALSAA
How it was run: as §1

[7] = molecular target: T5, UCHL5 (UniProt Q9Y5K5)
T5 sequence (whole entry): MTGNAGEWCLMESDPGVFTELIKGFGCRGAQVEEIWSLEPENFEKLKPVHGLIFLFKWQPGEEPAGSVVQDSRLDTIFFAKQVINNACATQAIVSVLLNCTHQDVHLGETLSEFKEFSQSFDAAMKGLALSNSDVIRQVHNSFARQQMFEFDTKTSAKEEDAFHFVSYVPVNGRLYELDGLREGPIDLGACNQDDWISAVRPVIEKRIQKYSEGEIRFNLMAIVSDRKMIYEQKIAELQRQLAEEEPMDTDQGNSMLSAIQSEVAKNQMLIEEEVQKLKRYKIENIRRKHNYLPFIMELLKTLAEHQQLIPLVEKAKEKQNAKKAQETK
How it was run: as §1

[8] = molecular target: USP10 (UniProt Q14694)
How it was run: as §1

[9] = molecular target: T6, USP15 (UniProt Q9Y4E8)
T6 sequence (whole entry): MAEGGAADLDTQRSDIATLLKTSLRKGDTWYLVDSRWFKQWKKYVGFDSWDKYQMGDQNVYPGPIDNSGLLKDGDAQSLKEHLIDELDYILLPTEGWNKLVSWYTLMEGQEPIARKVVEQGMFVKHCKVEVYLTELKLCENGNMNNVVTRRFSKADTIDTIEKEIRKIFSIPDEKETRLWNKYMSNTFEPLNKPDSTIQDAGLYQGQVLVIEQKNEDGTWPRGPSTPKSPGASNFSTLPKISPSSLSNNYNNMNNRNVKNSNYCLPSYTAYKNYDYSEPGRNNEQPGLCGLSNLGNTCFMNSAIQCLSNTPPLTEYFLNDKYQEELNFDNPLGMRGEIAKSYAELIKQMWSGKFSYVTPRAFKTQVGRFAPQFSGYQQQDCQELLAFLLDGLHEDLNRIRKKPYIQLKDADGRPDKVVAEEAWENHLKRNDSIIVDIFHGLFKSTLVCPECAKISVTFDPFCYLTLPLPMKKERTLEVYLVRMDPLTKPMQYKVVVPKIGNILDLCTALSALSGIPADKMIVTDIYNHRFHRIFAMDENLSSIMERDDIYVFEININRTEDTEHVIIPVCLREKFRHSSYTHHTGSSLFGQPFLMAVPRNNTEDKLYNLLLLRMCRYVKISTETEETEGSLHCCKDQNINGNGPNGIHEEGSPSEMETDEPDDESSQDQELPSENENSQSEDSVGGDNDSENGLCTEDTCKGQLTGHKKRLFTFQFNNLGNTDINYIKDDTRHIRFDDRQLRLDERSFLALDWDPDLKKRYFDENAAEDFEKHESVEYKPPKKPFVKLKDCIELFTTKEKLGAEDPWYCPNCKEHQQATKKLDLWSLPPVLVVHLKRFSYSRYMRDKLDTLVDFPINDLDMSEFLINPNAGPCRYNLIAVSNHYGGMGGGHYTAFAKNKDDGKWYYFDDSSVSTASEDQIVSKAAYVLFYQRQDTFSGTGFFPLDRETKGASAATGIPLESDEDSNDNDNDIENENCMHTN
How it was run: as §1

[10] = molecular target: USP16 (UniProt Q9Y5T5)
How it was run: as §1

Measured: log2 ratio of Biotin-Ahx-Ub-VS probe labelling

Chain of USP10 (Q14694 whole entry): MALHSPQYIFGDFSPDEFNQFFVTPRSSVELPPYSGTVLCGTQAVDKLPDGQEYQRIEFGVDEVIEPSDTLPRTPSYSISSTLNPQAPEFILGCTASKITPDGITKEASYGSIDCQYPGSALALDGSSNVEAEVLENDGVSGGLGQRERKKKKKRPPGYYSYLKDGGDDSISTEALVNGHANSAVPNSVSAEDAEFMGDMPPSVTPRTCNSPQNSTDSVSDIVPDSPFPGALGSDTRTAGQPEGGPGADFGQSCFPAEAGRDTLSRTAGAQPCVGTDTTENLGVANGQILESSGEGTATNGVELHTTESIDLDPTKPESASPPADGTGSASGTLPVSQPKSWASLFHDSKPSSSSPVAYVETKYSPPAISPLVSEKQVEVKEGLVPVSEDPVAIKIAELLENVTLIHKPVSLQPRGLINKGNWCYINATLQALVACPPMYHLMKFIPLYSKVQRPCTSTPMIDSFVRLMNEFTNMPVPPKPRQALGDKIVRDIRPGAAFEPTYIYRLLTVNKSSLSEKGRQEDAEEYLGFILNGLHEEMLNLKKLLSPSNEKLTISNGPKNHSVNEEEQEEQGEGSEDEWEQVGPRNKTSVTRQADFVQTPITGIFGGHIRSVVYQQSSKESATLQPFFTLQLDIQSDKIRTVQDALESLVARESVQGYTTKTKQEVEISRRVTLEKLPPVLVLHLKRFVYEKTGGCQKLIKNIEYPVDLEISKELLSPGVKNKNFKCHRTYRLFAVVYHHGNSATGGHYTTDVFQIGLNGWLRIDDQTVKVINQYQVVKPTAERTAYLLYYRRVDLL
Chain of USP16 (Q9Y5T5 whole entry, looked up): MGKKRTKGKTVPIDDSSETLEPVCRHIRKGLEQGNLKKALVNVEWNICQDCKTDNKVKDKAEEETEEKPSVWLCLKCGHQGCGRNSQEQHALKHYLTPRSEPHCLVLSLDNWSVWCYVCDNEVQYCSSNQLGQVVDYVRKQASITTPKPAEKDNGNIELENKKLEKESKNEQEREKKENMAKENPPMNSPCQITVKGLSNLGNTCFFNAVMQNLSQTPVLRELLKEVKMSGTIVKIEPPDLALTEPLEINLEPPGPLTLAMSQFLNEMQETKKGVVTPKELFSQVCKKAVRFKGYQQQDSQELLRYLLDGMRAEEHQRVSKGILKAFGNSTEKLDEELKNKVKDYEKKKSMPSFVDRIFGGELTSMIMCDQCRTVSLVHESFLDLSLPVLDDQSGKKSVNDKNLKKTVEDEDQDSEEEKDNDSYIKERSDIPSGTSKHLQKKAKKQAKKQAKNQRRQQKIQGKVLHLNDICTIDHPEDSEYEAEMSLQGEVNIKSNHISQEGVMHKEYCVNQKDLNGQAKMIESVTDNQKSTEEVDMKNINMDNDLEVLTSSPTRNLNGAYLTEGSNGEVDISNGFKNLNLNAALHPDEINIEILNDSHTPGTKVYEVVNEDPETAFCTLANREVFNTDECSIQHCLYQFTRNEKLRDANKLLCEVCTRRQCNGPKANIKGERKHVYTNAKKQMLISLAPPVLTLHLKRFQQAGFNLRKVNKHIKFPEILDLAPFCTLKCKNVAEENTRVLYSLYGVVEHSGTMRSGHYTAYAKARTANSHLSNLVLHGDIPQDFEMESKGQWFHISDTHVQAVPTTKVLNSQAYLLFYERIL
Chain of UCHL1 (P09936 whole entry, looked up): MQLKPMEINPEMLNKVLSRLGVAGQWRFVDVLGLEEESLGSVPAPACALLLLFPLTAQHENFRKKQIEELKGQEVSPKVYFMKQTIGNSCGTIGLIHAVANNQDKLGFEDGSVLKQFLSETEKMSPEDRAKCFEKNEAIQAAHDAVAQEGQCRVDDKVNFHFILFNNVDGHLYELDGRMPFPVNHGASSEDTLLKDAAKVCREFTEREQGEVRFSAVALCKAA

CC(C)n1nccc1NC(=O)CCl
active: [2] -2.07 | [5] -1.45
inactive: [1] -0.189 | [3] -0.0737 | [4] -0.278 | [6] 0.181 | [7] -0.327 | [8] 0.0851 | [9] -0.314 | [10] -0.153
